# This is a sample that favours compounds with a hit; in the whole collection about 5.3% have one here.
# VACV mCherry inh – vaccinia inhibition (mCherry reporter); Potency, µM (series often up to 36.5 µM), usual class: inhibitors; Vaccinia virus mCherry reporter infection, fluorescence; hit rate 0.63% among 310,000; calls by dose curve; tested in A549 cells; note: nearly all actives have a fitted effect of over 35% in size
# HCV inhibitor – HCV inhibition; hit rate 3.4% among 340,000; Potency, µM (highest dose often 41.8 µM), usual class: inhibitors; AID 651820; Huh7.5.1 HCVcc-Cre infection, luciferase reporter, 44 h; active = well fitted inhibition curve with a large enough effect; inconclusive = small, poorly fitted or top-dose-only effect, or another doubt; inactive = no such curve, though single readings can be large or run the other way
#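 Reporter virus HCVcc-Cre (~0.5 moi) infects cells exposed to compound; seeding density 1,000 cells/well with 4 h settling beforehand. Luminescence, 15 sec read, taken 44 h post-infection following a 15 min RT substrate incubation.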
# FMDV inh – antivirals against foot and mouth disease virus; FMDV antiviral cell-based qHTS; Potency, µM (titrated, usually from 57.9 µM), actives largely listed as inhibitors; hit rate 1.2% among 410,000; calls by dose curve; tested in HEK293T cells; note: read-out not given here; nearly all actives have a fitted effect of over 45% in size
# MARV entry inh – blocks Marburg virus binding to or entry into cells; Marburg virus pseudotyped entry inhibition, cell reporter; Potency, µM (titrated, usually from 37.8 µM), actives largely listed as inhibitors; hit rate 1.8% among 300,000; AID 540276; calls by dose curve; tested in HEK293 cells
# LASV entry inh – Lassa virus entry inhibition; Lassa virus pseudotype entry inhibition, cell reporter; hit rate 1.2% among 300,000; Potency, µM (top dose mostly 37.9 µM), hits mostly inhibitors; calls by dose curve; tested in HEK293 cells; note: nearly all actives have a fitted effect of over 50% in size
# VACV Venus inh – vaccinia inhibition (Venus reporter); Potency, µM (top dose mostly 36.5 µM), usual class: inhibitors; AID 720580; hit rate 0.46% among 330,000; Vaccinia virus Venus reporter expression, fluorescence; calls by dose curve; tested in A549 cells; note: nearly all actives have a fitted effect of over 30% in size
# Hits are given with their value; . = inactive; ? = inconclusive; / = no result shown; ! = not active in a repeat; [ ] = another dose, or the depositor's remark.
SMILES,VACV mCherry inh,HCV inhibitor,FMDV inh,MARV entry inh,LASV entry inh,VACV Venus inh
O=C(Cc1ccc(OCCC2CCCCC2)cc1)NO,?,/,/,/,/,.
O=C(NCc1cccs1)C(=O)NCC(c1ccco1)N1CCN(c2ccc(F)cc2)CC1 (configuration not stated),?,22µM,?,?,?,.
Cc1nc2cc(NC(=O)Nc3nccs3)ccc2n1C,.,.,/,?,13µM,.
CCOc1ccc(C(=O)Nc2nnc(S(=O)(=O)Nc3ccccc3)s2)cc1,.,/,.,/,.,.
O=C(NNC(=O)c1ccccc1OCc1ccccc1)c1ccccc1O,7.1µM,?,.,.,.,?
CCCN(CCC)C(=O)CSc1nc2n[nH]c(C)c2c(=N)n1-c1ccc(OCC)cc1,/,?,.,?,11.2µM,?
COc1ccc(CN(CCC#N)CCC2(c3ccccc3)CC(C)N(C)CC2C)cc1OC (configuration not stated),.[7.34 µM],.,.,13µM,.,.[7.34 µM]
CCOC(=O)c1c(-c2ccc(-c3ccccc3)cc2)csc1NC(=O)CNCCN(C)C,10µM,5.62µM,.,?,?,?
Cc1cccc(N2CCN(S(=O)(=O)c3ccc4c(c3)NC(=O)C(C)S4)CC2)c1C (configuration not stated),/,0.32µM,.,/,/,/
O=C1CSC(c2cn(-c3ccccc3)nc2-c2cc3ccccc3oc2=O)N1Cc1ccccc1 (configuration not stated),.[1.46 µM],12.6µM,.,?,11.2µM,?
O=C(NN=C1C[C@@H](O)[C@H](O)[C@H]2[C@@H]3C(=O)N(Cc4ccc5c(c4)OCO5)C(=O)[C@@H]3CC[C@H]12)OCc1ccccc1,/,/,/,.,?,/
CCn1c(SCC(=O)N2c3ccccc3CCc3ccccc32)nc2c1c(=O)n(C)c(=O)n2C,/,.,.,?,.,/
COCc1c(C(=O)N2CCCCCC2)cnn1-c1nccc(-c2cccs2)n1,.,/,.,/,/,.
Cc1ccc(Cn2nnc3c(=O)[nH]c(C4CCN(C(=O)c5cccs5)CC4)nc32)cc1,/,.,.,?,2.9µM,/
COc1cc(=O)n2c(c1C(=O)NCc1ccco1)CCN(Cc1cc3ccccc3[nH]1)CC2,.,/,.,/,/,.
CC1CCCN(C(=O)Cn2ncc3c([nH]c4ccccc43)c2=O)C1 (configuration not stated),.,/,.,/,.,.
C=CCC[C@H](Cc1ccc(F)cc1)C(=O)OC[C@@H](Cc1c[nH]c2ccccc12)NC(=O)[C@@H](CC=C)CC(=O)N(CCO)Cc1ccccc1,13µM,?,?,/,/,11µM
CCOC(=O)C(C)Sc1nnc2cc(C)c3ccccc3n12 (configuration not stated),.,/,.,.,.,.
CC(=O)N1CCC2(CCCN(c3ccc(-c4ccccc4)cc3)C2)CC1,/,/,.,/,/,/
CCOC(=O)c1c(-c2ccc(F)cc2)csc1NC(=O)CCN1CCOCC1,.,.,.,.,.,.
COc1cc(-c2ccc(C(F)(F)F)cn2)cc2c1OCCN(S(=O)(=O)C[C@]13CC[C@H](CC1=O)C3(C)C)C2,.,/,.,/,/,.
CC(=O)OC[C@H]1O[C@H](CCO/N=C(\C)CCC(=O)OC[C@H]2O[C@H](C#Cc3ccccc3)C=C[C@@H]2Oc2ccc(C)cc2)C=C[C@@H]1OC(C)=O,/,/,/,.,/,/
Cc1cccc(OCC(=O)Nc2ccc3c(c2)nc(CCN2CCN(c4ccccn4)CC2)n3C)c1,/,6.3µM,32µM,/,/,/
CCN(CC)S(=O)(=O)c1ccc(C)c(NCC(=O)Nc2ccc(C#N)c(Cl)c2)c1,.,13µM,.,?,?,?
CC(=O)c1ccc2c(c1)C1C(Cl)C(Sc3ccccc3[N+](=O)[O-])CC1C(c1ccccc1[N+](=O)[O-])N2 (configuration not stated),.,2.2µM,.,?,?,.
SMILES,VACV mCherry inh,HCV inhibitor,FMDV inh,MARV entry inh,LASV entry inh,VACV Venus inh
O=Nc1c(O)[nH]c2ccc(F)cc12,.,.,.,.,.,.
Nn1c(C2COc3ccccc3O2)n[nH]c1=S (configuration not stated),/,.,.,/,/,/
COc1ccc(Nc2nc(N3CCCCC3)nc(N3CCCCC3)n2)c(OC)c1,/,.,.,.,.,/
COc1ccc(C(=O)CSc2nnc(-c3cccnc3)n2Cc2ccco2)cc1,/,.,.,.,.,/
CCN(CC)C(=O)c1ccc2nc(-c3ccccc3)c(-c3ccccc3)nc2c1,.,.,.,.,.,.
COc1ccc(-c2nc(-c3ccccc3)oc2Nc2c(C)cccc2C)cc1,/,/,/,.,/,/
CCOC(=O)c1c(SCCN2CCCCC2)n(-c2ccccc2)c(=S)n(-c2ccccc2)c1=O,.,?,20µM,.,.,.
COc1ccc([N+](=O)[O-])cc1NC(=S)NC(NC(C)=O)C(Cl)(Cl)Cl (configuration not stated),/,?,.,/,/,/
COC(=O)c1cc2c([nH]c1=O)CC(c1ccccc1)CC2=O (configuration not stated),.,/,/,/,/,.
Nc1ccc2c(c1)C(=O)c1cc(N)c(Cl)cc1-2,?,25µM,.,?,.,.
O=C(CCc1ccccc1)NNC(=O)COc1ccc(Br)cc1,.,11µM,.,.,.,.
CC(=O)c1ccccc1OCc1ccc(S(=O)(=O)Cc2ccccc2)cc1,/,10µM,?,/,/,/
O=C(OC1CNC(C#Cc2cc3ncnc(Nc4ccc5c(ccn5Cc5cc(F)ccc5F)c4)c3s2)C1)N1CCOCC1 (configuration not stated),/,/,/,/,4µM,/
COc1ccc(CN2CCC3(CC2)c2ccccc2[C@@H](NC(=O)c2ccsc2)[C@@H]3OC)cc1O,.,/,.,/,/,.
CC(C)(C)C(=O)N1CCc2cc(-c3csc(N)n3)ccc21,?,.,.,?,2µM,.
Cn1c(-c2ccccc2)cc2c3no[n+]([O-])c3ccc21,.[1.46 µM],2.5µM,.,3.5µM,4.5µM,?
O=C(CCC(=O)NNC(=O)COc1ccc(Br)cc1)NCc1ccccc1,.,.,.,?,.,.
Cc1nnc(NC(=O)C(=O)c2cc(C)n(-c3ccc(C)c(C)c3)c2C)s1,.,/,.,?,?,.
Cc1cc(C)nc(NC(=NCCc2c[nH]c3ccccc23)NC(=O)Nc2ccccc2)n1,?,?,.,15µM,?,?
CO[C@H]1[C@H](NC(=O)c2ccsc2)c2ccccc2C12CCN(Cc1cccn1-c1ccccn1)CC2,.,/,.,/,/,.
Cc1cc(C)n2nc(CNS(=O)(=O)c3ccccc3)nc2n1,.,/,.,.,?,.
CC(C)(C)n1nnnc1C(CCc1ccccc1)N1CCC(n2c(=O)[nH]c3ccccc32)CC1 (configuration not stated),.,/,32µM,/,/,.
O=C(Nc1cccc(S(=O)(=O)N2CCCCC2)c1)C1CC(=O)N(Cc2ccccc2)C1 (configuration not stated),/,.,.,/,/,/
Cc1cccc(C)c1-n1nnnc1C(c1ccnc2ccccc12)N1CCN(c2ccccc2F)CC1 (configuration not stated),.,/,.,/,/,.
Cc1ccc(C2(c3ccc(C)cc3)CC2C(=O)Nc2ccc([N+](=O)[O-])cc2O)cc1 (configuration not stated),.,3.5µM,.,?,13µM,?
NS(=O)(=O)c1cccc(NC(=O)COC(=O)/C(=C/c2cccs2)c2cccs2)c1,.,.,?,?,.,.
CCOC(=O)c1c(NC(=O)C2c3ccccc3Oc3ccccc32)sc(C(C)=O)c1C,.,0.79µM,/,?,?,.
CN1CCc2ccccc2Cc2[nH]c3ccccc3c2CC1,.,.,.,11.2µM!,.,.
COc1ccccc1C1CN(Cc2cccn2-c2ncccn2)Cc2ccccc2O1 (configuration not stated),.,/,.,/,/,.

# From PubChem BioAssay
